From the supplement of paper PMC6555819

Experiments:
Test in all cases: PBM binding z-score (relative to random genomic background probes); higher = stronger binding; sequences stand for … in GC…GCGATTGACAGCGTAGAATGAAGG
[1] = tested on: FXR:RXRa (NR concentration 270 nM, RXRa partner concentration 90 nM)
Procedure, shortened: (§1)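 Random background probes are the reference for binding z-scores. These scores derive from regression-normalized fluorescence on custom Agilent 4×180K protein-binding microarrays incubated 1 h with ligand-free nuclear receptor dimers. Binding was detected with antibodies against each partner (one per run).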

[2] = tested on: LXRa:RXRa (NR concentration 270 nM, RXRa partner concentration 90 nM)
Procedure, shortened: as §1

[3] = tested on: LXRa homodimer (NR concentration 270 nM)
Procedure, shortened: as §1

[4] = tested on: LXRb:RXRa (NR concentration 270 nM, RXRa partner concentration 90 nM)
Procedure, shortened: as §1

[5] = tested on: LXRb homodimer (NR concentration 270 nM)
Procedure, shortened: as §1

[6] = tested on: PPARa:RXRa (NR concentration 270 nM, RXRa partner concentration 90 nM)
Procedure, shortened: as §1

[7] = tested on: PPARg:RXRa (NR concentration 180 nM, RXRa partner concentration 90 nM)
Procedure, shortened: as §1

[8] = tested on: PPARg:RXRa 270nM:90nM, anti-RXR (NR concentration 270 nM, RXRa partner concentration 90 nM)
Procedure, shortened: as §1

[9] = tested on: PPARg:RXRa 30nM:10nM, anti-RXR (NR concentration 30 nM, RXRa partner concentration 10 nM)
Procedure, shortened: as §1

[10] = tested on: PPARg:RXRa 90nM:30nM, anti-RXR (NR concentration 90 nM, RXRa partner concentration 30 nM)
Procedure, shortened: as §1

[11] = tested on: PPARg:RXRa DBDmut IVT, anti-RXR (DBD mutation: RXRa K156A/R161A, NR concentration 270 nM, RXRa partner concentration 90 nM)
Procedure, shortened: as §1

[12] = tested on: PPARg:RXRa IVT, anti-PPARg (NR concentration 270 nM, RXRa partner concentration 90 nM)
Procedure, shortened: as §1

[13] = tested on: PPARg DBDmut:RXRa IVT, anti-PPARg (DBD mutation: PPARg1 K132A/R137A, NR concentration 270 nM, RXRa partner concentration 90 nM)
Procedure, shortened: as §1

[14] = tested on: PPARg DBDmut IVT, anti-PPARg (DBD mutation: PPARg1 K132A/R137A, NR concentration 270 nM)
Procedure, shortened: as §1

[15] = tested on: PPARg homodimer (NR concentration 180 nM)
Procedure, shortened: as §1

[16] = tested on: PXR:RXRa (NR concentration 270 nM, RXRa partner concentration 90 nM)
Procedure, shortened: as §1

[17] = tested on: PXR homodimer (NR concentration 270 nM)
Procedure, shortened: as §1

[18] = tested on: RARa:RXR (NR concentration 270 nM, RXRa partner concentration 90 nM)
Procedure, shortened: as §1

[19] = tested on: RARa homodimer (NR concentration 270 nM)
Procedure, shortened: as §1

[20] = tested on: RARb:RXRa (NR concentration 270 nM, RXRa partner concentration 90 nM)
Procedure, shortened: as §1

Sequence | PBM binding z-score [1] | PBM binding z-score [2] | PBM binding z-score [3] | PBM binding z-score [4] | PBM binding z-score [5] | PBM binding z-score [6] | PBM binding z-score [7] | PBM binding z-score [8] | PBM binding z-score [9] | PBM binding z-score [10] | PBM binding z-score [11] | PBM binding z-score [12] | PBM binding z-score [13] | PBM binding z-score [14] | PBM binding z-score [15] | PBM binding z-score [16] | PBM binding z-score [17] | PBM binding z-score [18] | PBM binding z-score [19] | PBM binding z-score [20]
TCATATGGGTAAAAGGTGAAAGTCGGTGTGGTAA | 1.33 | 1.38 | -0.164 | 1.62 | -0.571 | 4.91 | 8.23 | 7.44 | 7.67 | 8.21 | 4.48 | 4.52 | 0.558 | 0.338 | 1.03 | 1.61 | -0.132 | 2.3 | 0.788 | 1.85
GCTAGTTGGTCAGTAAAAGGGCACACACCGGTCG | 0.16 | 0.257 | 0.266 | 0.266 | -0.104 | 0.841 | 0.709 | 1.04 | 0.0544 | 0.502 | 0.062 | 0.821 | 0.0138 | -0.25 | 1.05 | 0.368 | 0.0129 | 0.889 | 0.252 | 1.72
GCTAGTTGGTCAGTAAAAGGTTACACACCGGTCG | 0.754 | 1.32 | 0.582 | 1.27 | -0.0752 | 1.85 | 0.972 | 2.31 | 0.546 | 1.46 | 0.66 | 1.05 | -0.658 | -0.197 | 1.27 | 1.42 | 0.164 | 1.98 | 0.524 | 2
CCGACTGGGGCATAAGGTCACCATAAGCCAGCCC | 3.25 | 3.18 | 0.732 | 2.78 | -0.819 | 4.02 | 4.56 | 4.89 | 2.53 | 4.9 | 2.94 | 4.43 | 0.997 | 0.485 | 6.12 | 3.81 | 0.594 | 5.16 | 2.35 | 3.84
TCTTGTAGATCAAGCAGGTTAGGAAAGCCTGAGT | -0.176 | 0.11 | -0.571 | -0.145 | -0.701 | 0.251 | -0.615 | 1 | 2.29 | 1.62 | 1.57 | 0.595 | 0.172 | -0.0543 | -0.235 | -0.00169 | 0.0817 | 0.204 | -0.0735 | -0.0169
ATCTCTAGGTAAAAGTTTAGTGAATCCCGAGGAT | 0.336 | 0.276 | 0.317 | 0.0669 | 1.09 | 2.34 | 3.7 | 4.99 | 2.89 | 5.11 | 2.01 | 2.09 | 0.984 | 0.97 | 0.897 | 0.34 | 0.253 | 0.103 | 0.693 | 0.667
CCAGACACGTGAAAGGTAACTCAGTCTGGTACGC | -0.513 | -0.178 | -0.428 | 0.0481 | -0.283 | 0.287 | 0.636 | 0.0199 | -0.466 | -0.253 | -0.261 | -0.369 | -0.212 | -0.126 | -0.0268 | -0.338 | -0.312 | -0.206 | 0.0098 | 0.231
AGTCAAAGTTCGTCTAGGTAACGTAAGATATGCT | 1.46 | 1.16 | 0.363 | 0.787 | -0.0526 | 1.84 | 2.79 | 3.39 | 1.44 | 2.71 | -0.0534 | 1.36 | 0.664 | 0.773 | 1.41 | 1.99 | 1.83 | 1.34 | 0.143 | 2.54
CCTACTGGGCCAAGGTCCTTGATCAGTCAAAGCA | -2.77 | -0.638 | -0.83 | -0.659 | -1.31 | 0.607 | 0.83 | 1.73 | -0.152 | 0.845 | 3.51 | 3.4 | -1.28 | -1.15 | -0.287 | -0.74 | -0.766 | -0.787 | -1.65 | 0.256
CATACAGGGTCAGATAGGCCAGAGTAGGGACGGC | 4.34 | 3.14 | 0.146 | 2.31 | 0.65 | 4.26 | 3.15 | 2.6 | 0.58 | 1.71 | 0.492 | 2.13 | 1.29 | 1.07 | 2.72 | 2.05 | 0.241 | 2.94 | 0.209 | 3.55
ATATGTAGGTTAAGGGTCATCCAGGTTGGTTCGC | 4.92 | 5.03 | 2.83 | 4.66 | 1.61 | 6.89 | 12.2 | 10.6 | 11.2 | 12.3 | 7.61 | 8.22 | 4.43 | 2.04 | 4.33 | 5.87 | 2.5 | 6.77 | 2.63 | 3.99
TCTAGCAGGCCAGAGGTTCACTCAAGAGGTACGG | -0.592 | -0.361 | -0.519 | -0.224 | -1.44 | 0.888 | 1.43 | 2.96 | 2.15 | 2.98 | 0.614 | -0.232 | -1.08 | -0.88 | -0.59 | 0.274 | -0.691 | 0.324 | -0.904 | 0.468
ACAGACAGGTGAGTGAACGTAACTCAGCTGGACG | -0.265 | -0.366 | -0.561 | -0.436 | -0.532 | -0.0939 | 0.744 | -0.203 | -0.222 | -0.308 | 0.689 | 0.457 | 0.319 | -1.39 | -0.743 | -0.554 | -0.547 | -0.741 | -0.186 | 0.247
ATATGTAGGTTAGCTGGGGTCATTCAGACTAGGC | 4.38 | 5.95 | 3.02 | 4.75 | 0.992 | 5.13 | 5.66 | 5.12 | 2.67 | 4.46 | 6.68 | 6.23 | 2.15 | 1.68 | 2.64 | 6.34 | 4.08 | 5.73 | 1.52 | 2.96
